Screens from PubChem.
HCV inh: qHTS Assay for Inhibitors of Hepatitis C Virus (HCV); Potency, µM (doses to about 41.8 µM), for the others: top-dose activity change, negative = inhibition, actives largely listed as inhibitors; actives 3.4% (n = 340,000); Huh7.5.1 HCVcc-Cre infection, luciferase reporter, 44 h; AID 651820, 2012; further: potency means the concentration at half of the fitted maximal effect
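Cells (1,000/well) were plated 4 h before compound, then infected with HCVcc-Cre virus (~0.5 moi). After 44 h further culture, infection was read as luciferase luminescence following a 15 min substrate incubation at room temperature.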
Vaccinia mCherry: qHTS for Stage-Specific Inhibitors of Vaccinia Orthopoxvirus: mCherry Reporter Primary qHTS; Vaccinia virus mCherry reporter infection, fluorescence; Potency, µM (doses to about 36.5 µM), for the others: at the highest dose activity change, negative = inhibition, most hits filed as inhibitors; actives 0.63% (n = 310,000); calls by dose curve; tested in A549 cells; further: potency means the concentration at half of the fitted maximal effect; nearly all actives have a fitted effect of over 35% in size
HCMV inh: qHTS Assay for inhibitors of the human cytomegalovirus (HCMV) | actives 4.5% (n = 410,000) | AID 1259415, 2018 | HFF cells, HCMV-luciferase reporter, 72 h; active compounds read low | activity change, negative = inhibition, % at 57.5 µM; in the data active means activity change below about -60%; inconclusive means no clear call, values can overlap the other calls; inactive means above about -39%
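Compounds were evaluated in HFFs infected with an HCMV luciferase reporter virus (MOI 1 PFU/cell). Luciferase in lysates collected 72 h post infection served as the replication measure.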
VACV Venus inh: qHTS for Stage-Specific Inhibitors of Vaccinia Orthopoxvirus: Venus Reporter Primary qHTS | Potency, µM (titrated, usually from 36.5 µM), for inactives: at the highest dose activity change, negative = inhibition, actives largely listed as inhibitors | actives 0.46% (n = 330,000) | Vaccinia virus Venus reporter expression, fluorescence; calls by dose curve; tested in A549 cells; further: potency means the concentration at half of the fitted maximal effect; nearly all actives have a fitted effect of over 30% in size
Giardia FBPA inh: qHTS Assay for Inhibitors of Fructose-1,6-bisphosphate Aldolase from Giardia Lamblia. actives 0.71% (n = 290,000). Potency, µM (top dose mostly 59.6 µM), for inactives: at the highest dose activity, negative = inhibition, usual class: inhibitors. purified Giardia FBPA; further: potency means the concentration at half of the fitted maximal effect; nearly all actives have a fitted effect of over 55% in size
Target sequence (A8B2U2 whole entry, looked up): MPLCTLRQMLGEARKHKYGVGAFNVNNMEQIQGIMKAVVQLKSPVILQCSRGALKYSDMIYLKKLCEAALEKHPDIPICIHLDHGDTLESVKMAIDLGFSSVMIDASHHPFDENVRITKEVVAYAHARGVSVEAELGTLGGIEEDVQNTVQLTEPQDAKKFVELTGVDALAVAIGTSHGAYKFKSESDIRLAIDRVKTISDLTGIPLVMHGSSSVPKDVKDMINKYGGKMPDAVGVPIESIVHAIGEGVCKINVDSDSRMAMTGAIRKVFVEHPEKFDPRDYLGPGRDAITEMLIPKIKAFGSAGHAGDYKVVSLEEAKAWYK
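40 nM FBPA preincubated 10 min at RT with compound (up to 57.5 uM final), then substrate plus GAPDH/TPI/NAD/arsenate coupling and diaphorase/resazurin added. Fluorescence read after 20 min at RT, 525/598 nm.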
FMDV inh: High Throughput Screening for Foot and Mouth Disease Virus Antivirals; actives 1.2% (n = 410,000); AID 1159524, 2015; FMDV antiviral cell-based qHTS; Potency, µM (series often up to 57.9 µM), without a hit: at the highest dose activity change, negative = inhibition, most hits filed as inhibitors; calls by dose curve; tested in HEK293T cells; further: read-out not given here; potency means the concentration at half of the fitted maximal effect; nearly all actives have a fitted effect of over 45% in size
* hit, by the source's call; i = inactive; ? = inconclusive; / = no result given; [ ] = dose if it differs, or a comment. Most compounds without a hit are left out; they make up all but 7.5% or so of the library. Unless noted, the call rests on the fitted dose curve; in most records, active means well fitted curve in the direction sought with a large enough effect; inconclusive means small, poorly fitted or top-dose-only effect, or another doubt; inactive means no such curve, though single readings can be large; an effect the other way counts as inactive or inconclusive. On the % scale 0 is the no-effect control and ±100 the full control effect.

SMILES	HCV inh	Vaccinia mCherry	HCMV inh	VACV Venus inh	Giardia FBPA inh	FMDV inh
Cc1nnc(C)n1/N=C/c1c(O)ccc2ccccc12	2%	/	12	/	-17%	-6%
c1ccc2c(c1)NC1(CCCC1)n1c-2nc2ccccc21	11µM*	-4%	-28	-22%	10%	/
CCCC(=O)Nc1ccc(C(=O)NNC(=S)NC(=O)c2ccc(Br)o2)cc1	?	-2%	-7	-10%	26%	-13%
COc1ccc(/C=N/NC(=O)c2cccc([N+](=O)[O-])c2)cc1OC(=O)c1ccc(C)cc1	12%	/	-26	/	4%	17%
CSCC[C@H](NC(=O)[C@H](CCCNC(=N)N)NC(=O)[C@H](Cc1ccc(O)cc1)NC(=O)[C@@H]1CCCN1C(=O)CNC(=O)[C@H](CCC(=O)O)NC(=O)[C@H](CC(=O)O)NC(=O)[C@H](CCCCN)NC(=O)[C@H](CCCCN)NC(=O)[C@H](CCC(=O)O)NC(=O)[C@H](C)N)C(=O)N[C@@H](CCC(=O)O)C(=O)N[C@@H](Cc1cnc[nH]1)C(=O)N[C@@H](Cc1ccccc1)C(=O)N[C@@H](CCCNC(=N)N)C(=O)N[C@@H](Cc1c[nH]c2ccccc12)C(=O)NCC(=O)N[C@@H](CO)C(=O)N1CCC[C@H]1C(=O)N1CCC[C@H]1C(=O)N[C@@H](CCCCN)C(=O)N[C@@H](CC(=O)O)C(=O)O	/	/	/	/	-1%	/
O=C1COc2ccc(S(=O)(=O)CCC(=O)N3CCN(c4cccc(C(F)(F)F)c4)CC3)cc2N1	?	-3%	-68*	-26%	/	?
O=C(Nc1ccc2c(c1)CCC2)c1cnn2c1NC(=C1CC1)C=C2C(F)F	/	-6%	/	-17%	/	/
CN(CC(=O)Nc1ccc(Cl)c(C(F)(F)F)c1)C(=O)Cc1n[nH]c(=O)c2ccccc12	?	-26%	-73*	?	/	?
CSc1ccccc1NC(=O)CSc1cccc[n+]1[O-]	11%	-14%	-100*	-12%	/	-1%
COc1cc(C2CC(c3cccs3)=NN2C(=O)CCl)ccc1OC(F)F (stereo not given)	11µM*	0%	-97*	-6%	-10%	16µM*
CCN(CC)CCN(Cc1cc2ccc(C)c(C)c2[nH]c1=O)C(=S)NCc1ccco1	?	-13%	-77*	4%	-16%	4%
COc1ccc2nc(-c3ccccc3)cc(C(=O)OCC(=O)N3CCCCC3)c2c1	?	/	-62*	/	/	-21%
CCn1c(-c2ccccc2F)nc2cc(NC(C)=O)cc(C(=O)N3CCC[C@H]3C(=O)OC)c21	/	i	/	0%	/	15%
COc1ccc([C@H]2Cc3cccc(O)c3C(=O)O2)cc1O	?	?	2	-4%	/	21%
CC(C)C[C@H]1CN([C@@H](Cc2ccc(O)cc2)CN2CCCC2CN2C(=S)NC[C@@H]2Cc2ccccc2)C(=S)N1CC1CCCCC1 (stereo not given in full)	/	-26%	-12	-11%	/	-20%
CCSc1nc(N)nc2c1ncn2C1OC(CO)C(O)C1O (stereo not given)	-2%	-12%	3	-8%	/	0%
COc1ccc(-c2cc(CCCC(=O)N3CCN(c4ccc(OC)cc4)CC3)no2)cc1	11µM*	?	-22	-8%	2%	?
NC(=O)c1ccccc1NC(=O)NC1CCCCC1	13%	/	-2	/	0%	4%
CCCCN1C(=O)C(CC(=O)NC(c2ccccc2)c2ccccc2)CC(C(=O)N2CCCCCC2)=C1C (stereo not given)	/	-7%	5	3%	/	-34%
Cc1ccc(N(C(=O)CS(=O)CC(=O)Nc2ccc(F)cc2)C(C)C(=O)NC(C)(C)C)cc1 (stereo not given)	-5%	-3%	-32	-12%	6%	21%
CC(=O)c1cccc(NC(=O)C2CCN(S(=O)(=O)c3ccc4c(c3)oc(=O)n4C)CC2)c1	/	1%	-12	1%	/	-21%
CN(C)c1oc(-c2ccccc2Cl)nc1C#N	25µM*	4%	-29	-3%	4%	14%
CC1=C(C(=O)OCc2ccccc2)C(c2ccsc2)NC(=O)N1C (stereo not given)	-2%	/	-39	/	-1%	-29%
Cc1ccc(NC(=O)Nc2nnc(-c3ccncc3)s2)cc1C	?	/	-92*	/	4%	?
CCOC(=O)c1c(C)[nH]c(C(=O)N2CCC(C(=O)OCC)CC2)c1C	-6%	-10%	7	0%	/	0%
SMILES	HCV inh	Vaccinia mCherry	HCMV inh	VACV Venus inh	Giardia FBPA inh	FMDV inh
Cc1cc(C)c2nc(NNC(=O)c3cc(-c4cccs4)nc4ccccc34)sc2c1	10µM*	?	-21	?	1%	?
Cc1ccc(C(=O)NCC(=O)NCc2ccc(Cl)cc2)s1	-10%	i	15	4%	/	-8%
CCOc1ccc(NC(=O)c2ccc(NC(=O)c3ccccc3Br)cc2)cc1	5µM*	?	-16	-14%	/	1%
COc1cccc2c(Cl)c(CCCl)c(C)nc12	-20%	i	-69*	-19%	0%	-4%
Cc1cc(C(=O)NCc2nnc3n2CCN(Cc2ccc(F)cc2F)CC3)c(C)o1	/	-2%	/	1%	/	-16%
O=C(Nc1ccc(Br)c(C(F)(F)F)c1)c1ccc(C(F)(F)F)cc1	?	?	-97*	?	-13%	-22%
Nc1ccn([C@@H]2O[C@H](CO)[C@@H](O)[C@@H]2O)c(=O)n1	?	0.5µM*	-100*	?	-8%	-18%
CCOC(=O)c1ccc(N2C(=O)c3n[nH]c(-c4ccco4)c3C2c2ccccc2OC)cc1 (stereo not given)	/	?	-101*	-30%	/	22µM*
Nc1nc(SCc2ccccc2Cl)c2ncn(C3OC(CO)C(O)C3O)c2n1 (stereo not given)	0%	i	-17	-3%	/	?
COc1ccc(Cl)cc1NC(=O)c1ccco1	11µM*	/	-5	10%	-5%	-10%
O=C(NC1CCCC1)C1C(c2ccc(C(F)(F)F)cc2)=Nc2ccccc2N1C(=O)c1cccc(C(F)(F)F)c1 (stereo not given)	/	-4%	62	-20%	/	16%
COc1cccc(C2CC(c3c(-c4ccccc4)c4cc(Cl)ccc4[nH]c3=O)=NN2S(C)(=O)=O)c1OC (stereo not given)	11µM*	/	-6	?	-5%	?
CCCNC(=O)CSc1nc(-c2cccs2)cc(C(F)(F)F)n1	4µM*	/	-19	/	/	-9%
Cc1c(C(=O)N2CCC(C)CC2)sc2ncnc(N(C)c3ccccc3)c12	?	/	-66*	/	-5%	?
Fc1ccc(C2c3[nH]c4ccccc4c3CCN2Cc2cccn2-c2ncccn2)cc1 (stereo not given)	?	4.5µM*	-91*	24%	9%	-1%
O=C(Nc1nnc(S(=O)(=O)N2CCCc3ccccc32)s1)c1ccc(Cl)cc1	/	-10%	-15	-25%	/	0%
COc1cc(-c2nc3ccc(Cl)cn3c2Nc2ccc3c(c2)OCO3)ccc1O	/	-27%	-24	-21%	/	-18%
CCN(CC)c1ccc(C(=O)OCC(=O)Nc2ccccc2-c2ccccc2)cc1	8.9µM*	/	-12	/	-3%	18µM*
Nc1nc(-c2ccccc2)nc(-c2ccccc2O)n1	?	?	76	?	/	0%
